Screens deposited in PubChem BioAssay by National Center for Advancing Translational Sciences (NCATS).
Compounds with a hit are over-represented: about 9.2% of the library has one in this group of screens.
FLuc modulator – counter-screen for miR-21 project: firefly luciferase inhibitors or activators; P08659; purified FLuc, Km substrates, luminescence inhibition; Potency, µM (highest dose often 57.5 µM), most hits filed as inhibitors; 360,000 compounds, 6.9% hits; also: nearly all actives have a fitted effect of over 55% in size
Target sequence (P08659 whole entry, looked up): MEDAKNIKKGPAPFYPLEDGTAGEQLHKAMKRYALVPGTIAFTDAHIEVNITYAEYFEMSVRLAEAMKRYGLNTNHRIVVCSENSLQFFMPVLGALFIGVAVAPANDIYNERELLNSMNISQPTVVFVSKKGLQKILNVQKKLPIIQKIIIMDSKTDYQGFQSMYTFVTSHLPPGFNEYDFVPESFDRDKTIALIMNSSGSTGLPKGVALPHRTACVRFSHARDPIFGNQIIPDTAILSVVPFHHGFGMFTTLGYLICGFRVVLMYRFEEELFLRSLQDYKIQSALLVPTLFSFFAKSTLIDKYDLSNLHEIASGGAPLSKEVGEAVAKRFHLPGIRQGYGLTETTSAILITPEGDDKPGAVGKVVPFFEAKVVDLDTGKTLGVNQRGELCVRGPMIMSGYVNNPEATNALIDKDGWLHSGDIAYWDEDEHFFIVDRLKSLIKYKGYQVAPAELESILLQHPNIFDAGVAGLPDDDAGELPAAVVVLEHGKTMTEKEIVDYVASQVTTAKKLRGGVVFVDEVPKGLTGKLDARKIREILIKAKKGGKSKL
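Purified P. pyralis luciferase, 10 nM final, with Km-level 10 uM D-luciferin and 10 uM ATP in 50 mM Tris acetate pH 7.5, 10 mM Mg acetate, 0.01% Tween-20, 0.05% BSA; 6-point qHTS titration about 60 µM downward; luminescence read.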
ELG1 repair inh – inhibitors of ELG1-dependent DNA repair in HEK293T cells; 330,000 compounds, 2.3% hits; Potency, µM (series often up to 46.1 µM), most hits filed as inhibitors; HEK293T ELG1-luciferase reporter, luminescence, 16 h; DNA damage induced by 5-fluorouridine; also: nearly all actives have a fitted effect of over 55% in size
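HEK293T cells expressing luciferase-tagged ELG1 (2,000/well) received 5-Fluorouridine plus compound or DMSO for 16 hr at 37 °C. Luciferase was read by ONE-Glo luminescence after 30 min at room temperature.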
ELG1 genotox – inducers of genotoxicity in HEK293T ELG1-luciferase cells; HEK293T ELG1-luciferase reporter, luminescence, 16 h; Potency, µM (series often up to 46 µM), hits mostly activators; 330,000 compounds, 1.3% hits; also: nearly all actives have a fitted effect of over 60% in size
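HEK293T cells expressing luciferase-tagged ELG1 were exposed to compound or DMSO vehicle for 16 hr at 37 °C and 5% CO2. Luciferase activity was then measured with ONE-Glo after 30 min at room temperature.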
SMN2 splice enh – enhancers of SMN2 splice variant expression; HEK293 SMN2-luciferase splicing reporter, luminescence, 30-36 h; Potency, µM (highest dose often 46.1 µM), most hits filed as activators; 210,000 compounds, 2.8% hits; also: nearly all actives have a fitted effect of over 55% in size
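HEK293 cells carry an SMN2 […]–luciferase reporter in which exon 7 inclusion puts luciferase in frame. Cells were plated 10-12 h before compound addition, then incubated 30-36 h at 37C. ONE-Glo luminescence was read; sodium butyrate at 4.5 mM final served as control.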
NPC1 promoter act – activates the NPC1 promoter. AID 485313. Potency, µM (series often up to 9.22 µM), hits mostly activators. 320,000 compounds, 2.4% hits. Huh7 NPC1 promoter luciferase reporter, 24 h; also: nearly all actives have a fitted effect of over 60% in size
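Stably transfected Huh7 (NPC1 promoter→luciferase), 1500 cells/well in Opti-MEM + 10% FBS, 2 h settle, then compound 24 h at 37 °C. Luminescence after 10 min with Amplite reagent.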
Rab9 promoter act – activators of Rab9 promoter; Huh7 Rab9 promoter-luciferase reporter, luminescence, 24 h; Potency, µM (top dose mostly 9.22 µM), actives largely listed as activators; 320,000 compounds, 2.8% hits; AID 485297; also: nearly all actives have a fitted effect of over 60% in size
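Huh7 reporter line, Rab9 promoter upstream of luciferase. Compound exposure 24 h at 37 °C in reduced-serum medium with 10% FBS. Read-out: luminescence.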
Of the large screens only hits and unclear results are named; the others gave an inactive call. Calls follow the shape of the dose curve; as a rule, active = well fitted curve in the direction sought with a large enough effect; inconclusive = small, poorly fitted or top-dose-only effect, or another doubt; inactive = no such curve, though single readings can be large; an effect the other way counts as inactive or inconclusive.

CN(C(=O)CSc1ncnc2sccc12)C1CCCCC1	FLuc modulator 13.5µM, ELG1 repair inh inconclusive, ELG1 genotox inconclusive, NPC1 promoter act inconclusive, Rab9 promoter act 2.82µM (no result: SMN2 splice enh)
COCCn1c(C)cc(C(=O)CSc2nnc(C)s2)c1C	FLuc modulator 1.7µM (no result: ELG1 repair inh, ELG1 genotox, NPC1 promoter act, Rab9 promoter act)
Cc1cc(C)cc(Nc2nc(-c3ccc(S(=O)(=O)N4CCCC4)cc3)cs2)c1	ELG1 repair inh 23.1µM
C[C@@]12C[C@H](O)C3[C@H](CCC4=CC(=O)CC[C@]43C)[C@H]1CC[C@@H]2c1csc(-c2ccccc2)n1 (stereo not given in full)	none (no result: FLuc modulator, ELG1 repair inh, ELG1 genotox, NPC1 promoter act, Rab9 promoter act)
N#C/C(=C\c1ccc(N2CCOCC2)o1)c1ccccc1	FLuc modulator 2.1µM, ELG1 repair inh inconclusive, ELG1 genotox inconclusive, SMN2 splice enh 13µM, NPC1 promoter act inconclusive, Rab9 promoter act inconclusive
COc1ccccc1C(=O)NC(=O)CSc1nnc(C)s1	none (no result: SMN2 splice enh)
CCN(CCCNC(=O)CNC(=O)c1nn(-c2ccc(OC)cc2)c(=O)c2ccccc12)c1cccc(C)c1	none (no result: SMN2 splice enh)
CCOc1ccc(C(=O)c2oc3ccccc3c2NC(=O)c2cc(-c3ccc(C)cc3)on2)cc1	none (no result: ELG1 repair inh, ELG1 genotox, SMN2 splice enh, NPC1 promoter act, Rab9 promoter act)
COc1ccc([C@H]2CC(=O)C=C(c3ccc(C(=O)O)cc3)C2)cc1OC	none (no result: SMN2 splice enh)
CCOC(=O)Cn1c(=O)c2c(nc(N3CCOCC3)n2Cc2ccccc2)n(C)c1=O	none (no result: ELG1 repair inh, ELG1 genotox, NPC1 promoter act, Rab9 promoter act)
CNC(=S)Nc1ccc(Br)cc1	none
O=C(c1cc(Sc2cccc(Cl)c2)nc2ccccc12)N1CCN(c2ccccn2)CC1	ELG1 repair inh 21µM
Cc1cccc(C(=O)NC2=NCCS2)c1	FLuc modulator 8.5µM, ELG1 repair inh inconclusive, ELG1 genotox inconclusive, NPC1 promoter act 1.3µM, Rab9 promoter act 0.71µM (no result: SMN2 splice enh)
COc1ccc(CN2C(=O)CS/C2=N/N=C/c2ccccc2)cc1	FLuc modulator 16.9µM, ELG1 genotox inconclusive (no result: SMN2 splice enh)
CCOc1cc(N2CCOCC2)c(OCC)cc1NCC(=O)N1CCN(Cc2ccccc2)CC1	ELG1 repair inh 8.2µM (no result: SMN2 splice enh)
O=C(Oc1ccc(-c2cnc3ccccc3n2)cc1)c1cc([N+](=O)[O-])ccc1Cl	FLuc modulator inconclusive, ELG1 repair inh inconclusive, ELG1 genotox inconclusive, SMN2 splice enh inconclusive, NPC1 promoter act 4µM
O=c1c2sccc2n(Cc2cc(=O)n3cc(Cl)ccc3n2)c(=O)n1-c1ccccc1	none (no result: ELG1 repair inh, ELG1 genotox, NPC1 promoter act, Rab9 promoter act)
CCOC(=O)Cn1nnc(-c2cccc(OC)c2)n1	FLuc modulator 10.7µM
CC(C)(C)c1ccc(C(=O)NCc2cccnc2)cc1	FLuc modulator inconclusive, ELG1 repair inh inconclusive, ELG1 genotox inconclusive
CCCCc1nc2c(c3c1C[C@H](C)OC3)CN(C(=O)Nc1ccc(OC)cc1)CC2	none (no result: FLuc modulator, ELG1 repair inh, ELG1 genotox, NPC1 promoter act, Rab9 promoter act)
N#C/C(=C/c1ccc(N2CCCCCC2)o1)c1cccc(F)c1	FLuc modulator 5.4µM, ELG1 repair inh inconclusive, ELG1 genotox 5.8µM, SMN2 splice enh 13µM, NPC1 promoter act 3.5µM, Rab9 promoter act 4µM
COc1ccc(S(=O)(=O)n2cccc2)cc1OC	none (no result: SMN2 splice enh)
COC(=O)C1C(=O)c2c([nH]c(C(=O)OCC3CCCO3)c2C)CC1C (stereo not given)	FLuc modulator 8.5µM, ELG1 repair inh inconclusive, ELG1 genotox 9.2µM, SMN2 splice enh inconclusive, Rab9 promoter act inconclusive
N#C/C(=C/c1cn(-c2ccccc2)nc1-c1cccc(OCc2ccc(F)cc2)c1)C(=O)NCCCn1ccnc1	FLuc modulator inconclusive, ELG1 repair inh 15µM
CCN1CCN(CCC(=O)Nc2ccc(C)cc2)CC1	none (no result: SMN2 splice enh)
N#Cc1cc2c(nc1SCc1ccncc1)CCC2	FLuc modulator inconclusive, ELG1 repair inh inconclusive, ELG1 genotox inconclusive, SMN2 splice enh 11µM, NPC1 promoter act inconclusive, Rab9 promoter act inconclusive
Cc1ccc(NC(=O)COc2ccc(-c3nnco3)cc2)cc1S(=O)(=O)N1CCOCC1	FLuc modulator inconclusive, ELG1 repair inh 18µM
COc1ccccc1CNC(=O)c1ccc2c(c1)sc1nc(-c3ccc(F)cc3)cn12	none (no result: ELG1 repair inh, ELG1 genotox, SMN2 splice enh, NPC1 promoter act, Rab9 promoter act)
O=C(Nc1ccc2nc(-c3ccccc3)[nH]c2c1)c1ccco1	FLuc modulator 10.7µM, ELG1 repair inh inconclusive, ELG1 genotox inconclusive, SMN2 splice enh 15.8µM, NPC1 promoter act inconclusive, Rab9 promoter act inconclusive
CCCc1cc(C(=O)NCc2cccnc2)no1	ELG1 repair inh inconclusive
